A short description of test [1]: cAMP Responsive Elements (CRE) small molecule antagonists, cell-based qHTS assay: qHTS cell viability counter screen (AID 2060913). Note: nearly all actives have a fitted effect of over 40% in size. A digest of the protocol: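 HEK293T CRE-bla, 2,000 cells/well, 18 h preincubation; cpd in DMSO + NKH477 0.25 uM final, 3 h 37 C/5% CO2; LiveBLAzer 2 h RT, then CellTiter-Glo 30 min RT, luminescence.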
(In general: qHTS replaces the single test concentration by a dilution series.)

Test [2] is described as follows: cAMP Responsive Elements (CRE) small molecule agonists, cell-based qHTS assay: qHTS cell viability counter screen (AID 2060914).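 Note: viability read after 3 h of compound exposure; nearly all actives have a fitted effect of over 50% in size.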 Put shortly: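 CRE-bla HEK 293T cells, plated 18 h at 37 °C, were exposed to compounds for 3 h at 37 °C/5% CO2. Viability was then measured in the same wells by CellTiter-Glo luminescence after 30 min at room temperature.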

Inconclusive results are not listed. Active and inactive are the calls of the source. Calls come from the whole dose curve; as a rule, active = well fitted cell-killing curve with a large enough effect in the repeat runs; inconclusive = weak or mixed curves, or effect the other way; inactive = flat fitted curve, though single readings scatter.
Potency is the fitted concentration of half-maximal effect.

Take `CC(C)(C)C(=O)CCl`: the Potency entry in test [1] and in test [2] was “inactive” throughout.

Take `CCC(C)(C)C(=O)OC1=C(c2ccc(Cl)cc2Cl)C(=O)OC12CCCCC2`: the Potency result in test [1] and in test [2] was “inactive” in each case.

On to `CCCCN(CCCC)C(=S)S`, for which the Potency result in test [1] and in test [2] was “inactive” each time.

Regarding `CCCC[N+](=O)[O-]`, the Potency entry in test [1] and in test [2] was “inactive” in each case.

As for `O=[N+]([O-])c1ccc(Cl)c(Cl)c1Cl`, the Potency result in test [1] and in test [2] was “inactive” in each case.

In the case of `O=C1CCCN1`, the Potency result in test [1] and in test [2] was “inactive” in each case.

As to `CCOP(=O)(Sc1ccccc1)Sc1ccccc1`, the Potency entry in test [1] and in test [2] was “inactive” in each case.

In the case of `CC(Cl)C(=O)O` (stereo not given), the Potency result in test [1] and in test [2] was “inactive” each time.

As for `CCNc1nc(Cl)nc(NC(C)(C)C)n1`, the Potency entry in test [1] and in test [2] was “inactive” throughout.

`O=C(NC(=O)c1cc(F)c(F)cc1Cl)Nc1cc(F)ccc1N1CCC(C(=O)O)CC1`: the Potency entry in test [1] and in test [2] was “inactive” each time.

`COC[C@H](C)N(C(=O)CCl)c1c(C)csc1C`: the Potency entry in test [1] and in test [2] was “inactive” each time.

In the case of `OCCCCO`, the Potency result in test [1] and in test [2] was “inactive” throughout.

As to `O=[N+]([O-])c1cccc2ccccc12`, the Potency entry in test [1] and in test [2] was “inactive” throughout.

In the case of `Nc1cccnc1`, the Potency entry in test [1] and in test [2] was “inactive” throughout.

With `C=CC(=O)OCCCCCC(C)C`, the Potency result in test [1] and in test [2] was “inactive” throughout.

Regarding `ClC1=C(Cl)C2(Cl)C3C(Cl)C(Cl)CC3C1(Cl)C2(Cl)Cl` (stereo not given), the Potency in test [1] was 60.9 µM (active); in test [2], 54.5 µM (active).

As to `N#CC(Br)(Br)C(N)=O`, the Potency result in test [1] and in test [2] was “inactive” each time.

For the compound `CC(C)(c1ccc(O)c(-c2ccccc2)c1)c1ccc(O)c(-c2ccccc2)c1`, the Potency in test [1] and in test [2] was 61.1 µM (active) each time.

Consider `COC(=O)C(C)N(C(=O)c1ccco1)c1c(C)cccc1C` (stereo not given), for which the Potency result in test [1] and in test [2] was “inactive” throughout.

With `CC(C)N(C(=O)SC/C(Cl)=C/Cl)C(C)C`, the Potency result in test [1] and in test [2] was “inactive” in each case.

Regarding `CC(=O)C(Cl)C(=O)N(C)C` (stereo not given), the Potency entry in test [1] and in test [2] was “inactive” each time.

Regarding `C[Si](Cn1cncn1)(c1ccc(F)cc1)c1ccc(F)cc1`, the Potency entry in test [1] and in test [2] was “inactive” each time.

For `C/C=C/C=O`, the Potency result in test [1] and in test [2] was “inactive” in each case.

In the case of `CCOP(=S)(OCC)Oc1cc(C)nc(C(C)C)n1`, the Potency result in test [1] and in test [2] was “inactive” each time.

`CCC(=O)O[C@@H]1C=C2CCC3C(CCC4(C)C3CC[C@@H]4OC(=O)CC)C2CC1` (stereo not given in full): the Potency entry in test [1] and in test [2] was “inactive” in each case.

In the case of `C#C[C@]1(O)C=C[C@H]2[C@@H]3CCC4=CC(=O)CC[C@@H]4[C@H]3CC[C@@]21CC`, the Potency entry in test [1] and in test [2] was “inactive” each time.

`O=C(O)C(Br)CBr` (stereo not given): the Potency result in test [1] and in test [2] was “inactive” in each case.

As for `C=CC1CC=CCC1` (stereo not given), the Potency result in test [1] and in test [2] was “inactive” throughout.

With `CC(C)COC(=O)c1ccccc1C(=O)OCC(C)C`, the Potency entry in test [1] and in test [2] was “inactive” each time.

On to `CC(N)=S`, for which the Potency result in test [1] and in test [2] was “inactive” in each case.

For the compound `Oc1cc(Cl)ccc1Cl`, the Potency entry in test [1] and in test [2] was “inactive” each time.

For `O=C1CN2CCOC2(c2ccccc2Cl)c2cc(Cl)ccc2N1` (stereo not given), the Potency entry in test [1] and in test [2] was “inactive” each time.

Take `O=C(CBr)OCc1ccccc1`: the Potency entry in test [1] and in test [2] was “inactive” each time.

Regarding `O=[N+]([O-])c1ccc(Nc2ccccc2)cc1`, the Potency result in test [1] and in test [2] was “inactive” throughout.

With `O=C(Nc1ccc2[nH]ccc2c1)c1cc2cc(F)ccc2n1Cc1cccc(F)c1`, the Potency result in test [1] and in test [2] was “inactive” throughout.

Turning to `O=c1[nH]c(=O)[nH]c(=O)[nH]1`, the Potency entry in test [1] and in test [2] was “inactive” each time.

On to `Nc1ccc([As](=O)(O)O)cc1`, for which the Potency result in test [1] and in test [2] was “inactive” throughout.

Consider `COCCC#N`, for which the Potency result in test [1] and in test [2] was “inactive” throughout.

As for `CC(C)(C)NC[C@H](O)c1ccc(O)cc1Cl`, the Potency result in test [1] and in test [2] was “inactive” throughout.

As for `C=CC(=O)OCCCCO`, the Potency entry in test [1] and in test [2] was “inactive” throughout.

Consider `C[C@]12CC[C@H]3[C@@H](CC=C4C[C@@H](O)CC[C@@]43C)[C@@H]1CC[C@@H]2O`, for which the Potency entry in test [1] and in test [2] was “inactive” in each case.

As to `CCNc1nc(Cl)nc(NC(C)(C)C#N)n1`, the Potency entry in test [1] and in test [2] was “inactive” in each case.

On to `C=CCOC(=O)c1ccccc1N`, for which the Potency result in test [1] and in test [2] was “inactive” throughout.

Regarding `COC(N)=O`, the Potency result in test [1] and in test [2] was “inactive” throughout.

Turning to `O=[N+]([O-])c1cc(Cl)ccc1Cl`, the Potency result in test [1] and in test [2] was “inactive” each time.

Regarding `O=S(=O)(C(Cl)(Cl)Cl)C(Cl)(Cl)Cl`, the Potency result in test [1] and in test [2] was “inactive” throughout.

Turning to `CCCCON=O`, the Potency result in test [1] and in test [2] was “inactive” throughout.

Regarding `CCc1ccccc1C`, the Potency result in test [1] and in test [2] was “inactive” each time.

Take `CCOCCOC(C)=O`: the Potency result in test [1] and in test [2] was “inactive” each time.

Take `CN(N=O)c1ccc([N+](=O)[O-])cc1`: the Potency entry in test [1] and in test [2] was “inactive” in each case.

Turning to `CC(C)(O)C#N`, the Potency result in test [1] and in test [2] was “inactive” in each case.

For the compound `CCCCCCCCCCOC(=O)c1ccccc1C(=O)OCCCCCCCCCC`, the Potency result in test [1] and in test [2] was “inactive” in each case.

`C1CCC2CCCCC2C1` (stereo not given): the Potency result in test [1] and in test [2] was “inactive” each time.

With `Cc1ccc(N)cc1N`, the Potency entry in test [1] and in test [2] was “inactive” in each case.

On to `O=NN1CCCCCC1`, for which the Potency result in test [1] and in test [2] was “inactive” each time.

Turning to `Brc1ccc(Oc2ccccc2)cc1`, the Potency entry in test [1] and in test [2] was “inactive” each time.

For the compound `N#CCc1ccccc1`, the Potency result in test [1] and in test [2] was “inactive” each time.

As to `C=CCN(CC=C)C(=O)C(Cl)Cl`, the Potency entry in test [1] and in test [2] was “inactive” throughout.

On to `CCCCC(=O)Cl`, for which the Potency result in test [1] and in test [2] was “inactive” each time.

Consider `O=C(CCl)c1ccc(Cl)cc1Cl`, for which the Potency result in test [1] and in test [2] was “inactive” throughout.

Source of the values: PubChem BioAssay (Tox21).
